PostGolgi yeast: growth inhibition of a yeast mutant, post-Golgi transport screen; post-Golgi transport phenotypic cell assay; inhibition, % at 10 µM; 98,000 tested, 0.9% active; AID 739;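 further: yeast cells grown in 1536-well plates; yeast grown about 18 h at 30C before absorbance read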
EphB4 antag: antagonists of human EphB4-ephrin-B2 interaction; AID 720; EphB4 LBD / TNYL-RAW-Alexa532 peptide, fluorescence polarization; inhibition, % at 7 µM; 97,000 tested, 0.15% active; P54760;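 active means inhibition above the screen-wide mean inhibition plus 3 SD, cut at about 15% in these data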
PostGolgi ctrl: growth of the yeast control strain, post-Golgi counter-screen. 98,000 tested, 5% active. inhibition, % at 10 µM. efflux-deficient yeast background strain, growth absorbance A615, 16 h
Calb biofilm kill: kills Candida albicans biofilms; inhibition, % at 6 µM; AID 834; C. albicans biofilm + clotrimazole, Alamar Blue; 85,000 tested, 0.14% active;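 active means inhibition above 20%; inactive means inhibition below 20%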;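 further: preformed 24 hr biofilms exposed to compound for 48 hr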
Numbers stand for hits. Hits are enriched below; roughly 5.2% of the tested compounds scored in any of these assays. Unless noted, no stated cut-off is given here; in the data, active means inhibition above about 30%; inactive means the rest.

O=C(NC1CCCCC1)c1ccccc1NC(=O)C1CC(=O)N(c2ccc(Cl)cc2)C1 (stereo not drawn) was read as EphB4 antag inactive and Calb biofilm kill inactive.
`Clc1cccc(-c2cc3nc4c(c(NCc5ccco5)n3n2)CCCC4)c1` gave PostGolgi yeast inactive, EphB4 antag inactive and PostGolgi ctrl 55.
Screening CCCC(=O)Nc1nc2ccc3nc(C)sc3c2s1 returned PostGolgi yeast inactive, EphB4 antag inactive, PostGolgi ctrl inactive and Calb biofilm kill inactive.
`Cc1ccc(OCc2nc(-c3ccccn3)no2)c(Br)c1` gave PostGolgi yeast inactive, EphB4 antag inactive, PostGolgi ctrl 34 and Calb biofilm kill inactive.
For COc1ccc(N2CCN(CCCNS(=O)(=O)c3ccc4c(c3)oc(=O)n4C)CC2)cc1 the results were PostGolgi yeast inactive, EphB4 antag inactive, PostGolgi ctrl 32 and Calb biofilm kill inactive.
For CCOC(=O)C1=C(C)NC(=O)NC1/C(C)=C/c1ccccc1 (stereo not drawn) the results were PostGolgi yeast inactive, PostGolgi ctrl inactive and Calb biofilm kill inactive.
CC(C)(C)c1cc(Br)ccc1OCC(=O)Nc1ncn[nH]1 was read as PostGolgi yeast inactive, EphB4 antag inactive, PostGolgi ctrl 30 and Calb biofilm kill inactive.
`Cc1ccccc1-c1nc(S(=O)(=O)c2ccc(Br)cc2)c(NCc2cccnc2)o1` gave PostGolgi yeast inactive, EphB4 antag inactive, PostGolgi ctrl 31.3 and Calb biofilm kill inactive.
For C=CCn1c(SCC(=O)c2ccc(NS(=O)(=O)c3ccccc3)cc2)nnc1-c1cccs1 the results were PostGolgi yeast inactive, PostGolgi ctrl inactive and Calb biofilm kill inactive.
Cc1ccccc1C(=O)c1cccn1CC(=O)NCc1ccc2c(c1)OCO2 was read as PostGolgi yeast inactive, EphB4 antag inactive, PostGolgi ctrl inactive and Calb biofilm kill inactive.
For Cc1ccc(N(C(C)C(=O)O)S(=O)(=O)c2cccnc2)cc1 (stereo not drawn) the results were PostGolgi yeast inactive, PostGolgi ctrl inactive and Calb biofilm kill 24.
Screening Cc1ccccc1Cn1nc(C)c(NC(=O)c2noc3c2CC(C(C)(C)C)CC3)c1C (stereo not drawn) returned PostGolgi yeast inactive, EphB4 antag inactive, PostGolgi ctrl inactive and Calb biofilm kill inactive.
`Cc1ccsc1-c1nc(CSCC(=O)NCc2ccc3c(c2)OCO3)c(C)o1` gave PostGolgi yeast inactive, EphB4 antag inactive, PostGolgi ctrl inactive and Calb biofilm kill inactive.
COc1ccc(-c2cnc(SCC(=O)Nc3ccc4c(c3)OCO4)n2Cc2ccco2)cc1 was read as PostGolgi yeast inactive, EphB4 antag inactive, PostGolgi ctrl inactive and Calb biofilm kill inactive.
For Cc1ccc(/C=N/NC(=O)c2csc3c2CCCC3)cc1 the results were PostGolgi yeast inactive, EphB4 antag inactive and PostGolgi ctrl 32.4.
COc1ccc(OC)c(N(CC(=O)Nc2ccc(NC(C)=O)cc2)S(C)(=O)=O)c1 was read as PostGolgi yeast inactive, EphB4 antag inactive, PostGolgi ctrl 31 and Calb biofilm kill inactive.
`Cc1cc(N2CCN(c3ccccc3Cl)CC2)n2cc(-c3ccccc3)nc2n1` gave PostGolgi yeast inactive, EphB4 antag inactive and PostGolgi ctrl 34.
Screening Cc1[nH]nc2c1C1(CCC(c3ccccc3)CC1)C(C#N)=C(N)O2 (stereo not drawn) returned PostGolgi yeast inactive, EphB4 antag inactive, PostGolgi ctrl 31.2 and Calb biofilm kill inactive.
Screening CCCCN(C)C(=O)c1oc2ccc(S(=O)(=O)N3CCCCCC3)cc2c1C returned PostGolgi yeast inactive, EphB4 antag inactive, PostGolgi ctrl inactive and Calb biofilm kill inactive.
`COc1ccc(C(=O)c2c(C(F)(F)F)oc3c2C(=O)c2ccccc2C3=O)cc1OC` gave PostGolgi yeast 37, EphB4 antag inactive, PostGolgi ctrl inactive and Calb biofilm kill inactive.
`Cc1ccc2oc(C(=O)Nc3c(C)n(C)n(-c4ccccc4)c3=O)c(C)c2c1` gave EphB4 antag inactive and Calb biofilm kill inactive.
CCOc1ccc(C(CCc2ccccc2)NC(=O)c2ccccc2F)cc1OCC (stereo not drawn) was read as PostGolgi yeast inactive, EphB4 antag 18.4 and PostGolgi ctrl inactive.
`CCC(=O)Nc1ccc(S(=O)(=O)Nc2ncccn2)cc1` gave PostGolgi yeast inactive, EphB4 antag inactive and PostGolgi ctrl 31.
Screening Cc1c(C#N)c(N=CN(C)C)c(C(=O)c2ccccc2)n1-c1ccc(Br)cc1 returned PostGolgi yeast inactive, EphB4 antag inactive, PostGolgi ctrl 43.1 and Calb biofilm kill inactive.
CNC(=S)N(Cc1ccc(OC)cc1)C1CC(=O)N(c2ccc(Cl)cc2)C1=O (stereo not drawn) was read as PostGolgi yeast inactive, EphB4 antag inactive and PostGolgi ctrl inactive.
Cc1cc(CN2CCN(CCC#N)CC2)c(O)c(C2(C)CCCCC2)c1 was read as PostGolgi yeast inactive, EphB4 antag inactive, PostGolgi ctrl 59 and Calb biofilm kill inactive.
Cn1c(=O)oc2cc(S(=O)(=O)NCCN3CCCCCC3)ccc21 was read as PostGolgi yeast inactive, EphB4 antag inactive, PostGolgi ctrl inactive and Calb biofilm kill inactive.
`Cc1ccc(Cn2cccc(NC(=O)c3ccco3)c2=O)cc1` gave PostGolgi yeast inactive, EphB4 antag inactive, PostGolgi ctrl inactive and Calb biofilm kill inactive.
Screening CCOC(=O)COc1ccccc1C1Nc2ccccc2C(=O)N1c1cccc(Cl)c1 (stereo not drawn) returned PostGolgi yeast 44.2, EphB4 antag inactive and PostGolgi ctrl inactive.
`CCOc1ccc(/C=N/NC(=O)c2ccc(Cn3cc([N+](=O)[O-])cn3)o2)cc1` gave PostGolgi yeast inactive, EphB4 antag inactive and PostGolgi ctrl inactive.
Screening CC1CCCCN1Cc1ccc(-c2nn[nH]n2)cc1 (stereo not drawn) returned PostGolgi yeast inactive, EphB4 antag inactive, PostGolgi ctrl 45 and Calb biofilm kill inactive.
CCOC(=O)c1ccccc1NC(=O)CN(c1ccccc1)S(=O)(=O)N(C)C was read as PostGolgi yeast inactive, EphB4 antag inactive, PostGolgi ctrl inactive and Calb biofilm kill inactive.
For CC(=O)Nc1ccc(S(=O)(=O)Nc2nc3ccccc3s2)cc1 the results were PostGolgi yeast inactive, EphB4 antag inactive, PostGolgi ctrl inactive and Calb biofilm kill inactive.
`COc1ccc2[nH]c(=O)c(CN(Cc3ccccc3)Cc3nnnn3CC3CCCO3)cc2c1` (stereo not drawn) gave PostGolgi yeast inactive, EphB4 antag 16, PostGolgi ctrl inactive and Calb biofilm kill inactive.
CN(C)S(=O)(=O)c1ccc(C(=O)OCC(=O)c2ccc(OC(F)F)cc2OC(F)F)cc1 was read as PostGolgi yeast inactive, EphB4 antag inactive, PostGolgi ctrl inactive and Calb biofilm kill inactive.
CCn1c(N2CCN(C(=S)NC)CC2)nc2ccccc21 was read as PostGolgi yeast inactive, EphB4 antag inactive and PostGolgi ctrl inactive.
Screening Cc1ccccc1Cn1nc(C)c(NC(=O)c2noc3c2CCc2ccccc2-3)c1C returned PostGolgi yeast inactive, EphB4 antag inactive, PostGolgi ctrl 38.4 and Calb biofilm kill inactive.
For C(=N\Nc1nc2ccccc2s1)/c1cccs1 the results were PostGolgi yeast inactive, EphB4 antag inactive and PostGolgi ctrl 31.
Screening COc1ccc(C2=NN3C(C2)c2ccccc2OC32C(=O)N(C)c3ccccc32)cc1 (stereo not drawn) returned PostGolgi yeast inactive, EphB4 antag inactive and PostGolgi ctrl 30.
Screening NC(N)=N/N=C/c1ccc(OCc2ccc(Cl)cc2)cc1 returned PostGolgi yeast inactive, EphB4 antag inactive and PostGolgi ctrl 63.1.
For CCCn1c(=O)c(C(=O)Nc2ccccc2C(=O)OCC)c(O)c2ccccc21 the results were PostGolgi yeast inactive, PostGolgi ctrl inactive and Calb biofilm kill inactive.
For CCOC(=O)C1CCN(c2c(NC3CCCc4ccccc43)c(=O)c2=O)CC1 (stereo not drawn) the results were PostGolgi yeast inactive, EphB4 antag inactive, PostGolgi ctrl inactive and Calb biofilm kill inactive.
